Seven compounds from PubChem BioAssay AID493194 (Broad Institute, 2011) can be followed below.

Results with a measured potency or affinity are listed apart. Records with an inconclusive call do not appear. Unmarked numbers belong to inactive results.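 Rule for the calls: active = a valid curve of falling signal whose half-effect concentration is at most ten times the top tested dose; inconclusive = flat curve at 30 to 70% inhibition, or poor fit; inactive = signal rise, flat within 30%, or potency beyond limit.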

The target of the test is Scavenger receptor class B member 1 (Mus musculus) (UniProt Q61009). The test can be described thus: mouse SR-BI DiI-HDL uptake blockers – ldlA[mSR-BI] cells, fluorescence, cherry pick, dose response (AID 493194).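 Note: CHO cells lacking LDL receptor and overexpressing mouse SR-BI; cellular uptake of fluorescently labeled HDL measured as cell fluorescence; 0% = median of neutral control wells and -100% = median of positive control wells.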 The following applies: CHO ldlA[mSR-BI] DiI-HDL uptake fluorescence, 3 h; series mostly up to 35 µM; activity change, negative = inhibition: at the top concentration.
Chain of Scavenger receptor class B member 1 (Mus musculus) (Q61009 whole entry, looked up): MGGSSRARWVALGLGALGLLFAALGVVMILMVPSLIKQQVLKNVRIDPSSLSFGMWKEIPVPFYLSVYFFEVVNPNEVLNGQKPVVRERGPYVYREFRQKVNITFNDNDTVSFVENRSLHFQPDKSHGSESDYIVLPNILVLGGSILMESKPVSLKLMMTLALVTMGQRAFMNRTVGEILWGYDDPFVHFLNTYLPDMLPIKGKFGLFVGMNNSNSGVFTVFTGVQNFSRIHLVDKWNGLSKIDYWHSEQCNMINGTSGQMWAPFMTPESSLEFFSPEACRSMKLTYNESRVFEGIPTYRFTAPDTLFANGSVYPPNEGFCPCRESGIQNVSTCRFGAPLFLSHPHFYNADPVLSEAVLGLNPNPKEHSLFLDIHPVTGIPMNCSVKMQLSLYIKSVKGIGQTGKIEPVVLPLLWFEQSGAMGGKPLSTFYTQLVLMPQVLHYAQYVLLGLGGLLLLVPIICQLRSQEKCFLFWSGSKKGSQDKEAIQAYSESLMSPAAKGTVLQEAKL
Turning to `O=C(Nc1ccccc1F)OC1CN2CCC1CC2` (configuration not stated), the “activity change, negative = inhibition” value was 31%. In the case of `CCCCCCn1c(=O)c(C(=O)Nc2cnccn2)c(O)c2ccccc21` it was 64.8%; in that of `O=S1(=O)N(CCN2CC=C(c3c[nH]c4cc(F)ccc34)CC2)c2cccc3c2N1CCC3`, 0.978%; in that of `O=c1cccc2n1CC1CC2CN(S(=O)(=O)c2cc(Cl)ccc2Cl)C1` (configuration not stated), 8.09%. For `CNC1(c2ccc(F)cc2)CCCCC1`, the “activity change, negative = inhibition” value is 6.55%.

As for `COc1ccc(NC(=O)C2C3CCC(O3)C2C(=O)O)c(OC)c1` (configuration not stated), the “activity change, negative = inhibition” value is 37.1%. The value for `CC(C)(C)c1ccc(S(=O)(=O)N2CC3CC(C2)c2cccc(=O)n2C3)cc1` (configuration not stated) was -4.36%.
